G9a block = blocks human histone lysine methyltransferase G9a; Q96KQ7; AID 504332; G9a H3K9 monomethylation, AlphaScreen, 2 h; Potency, µM (doses to about 102 µM), for inactives: at the highest dose activity, negative = inhibition, most hits filed as inhibitors; actives 8.8% (n = 350,000); also: potency is read from the fitted curve at half-maximal effect; % is scaled to controls: 0 for no effect and ±100 for the full control effect; nearly all actives have a fitted effect of over 75% in size
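AlphaScreen read-out: biotin-H3K9 peptide (500 nM) methylation by 20 nM enzyme with 20 uM SAM, 2 h at room temperature after 15 min compound preincubation; anti-monomethyl H3K9 antibody plus donor/acceptor beads, 10 min dark.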
HP1b chromo inh = HP1-beta chromodomain-methylated histone interaction inhibition | actives 0.56% (n = 390,000) | AID 540317 | AlphaScreen HP1-beta / biotin-H3K9me3 peptide binding | P83916 | Potency, µM (doses to about 114 µM), for inactives: at the highest dose activity change, negative = inhibition, hits mostly inhibitors; also: potency is read from the fitted curve at half-maximal effect; nearly all actives have a fitted effect of over 70% in size
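Compound inhibition of the preformed complex between 50 nM HP1-beta and 50 nM biotinylated H3K9me3 peptide was read by AlphaScreen. Buffer was PBS pH 7.4 with 0.01% Tween-20. Incubations ran 30 min at room temperature, with 10 ug/mL donor/acceptor beads.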
BAZ2B block = blocks human BAZ2B; Q9UIF8; AlphaScreen BAZ2B-H3K14Ac peptide displacement; Potency, µM (top dose mostly 114 µM), inactives show at the highest dose activity change, negative = inhibition, hits mostly inhibitors; actives 4.4% (n = 360,000); AID 504333; also: potency is read from the fitted curve at half-maximal effect; % is scaled to controls: 0 for no effect and ±100 for the full control effect; nearly all actives have a fitted effect of over 60% in size
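Protein-peptide AlphaScreen: BAZ2B 50 nM, b-H3K14Ac 50 nM, 1x PBS pH 7.4 + 0.01% Tween-20. Preincubation 30 min RT; cpd 30 min RT (top 110 uM); beads 20 min RT, light-protected.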
L3MBTL1 block = inhibitors of human L3MBTL1; AlphaScreen L3MBTL1–H3K9me1 peptide binding; Potency, µM (highest dose often 57.1 µM), without a hit: at the top dose activity, negative = inhibition, actives largely listed as inhibitors; actives 0.66% (n = 230,000); also: potency is read from the fitted curve at half-maximal effect; % is scaled to controls: 0 for no effect and ±100 for the full control effect; nearly all actives have a fitted effect of over 60% in size
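First, the protein-peptide complex forms for 30 min at room temperature (L3MBTL1 50 nM, biotinylated H3K9me1 peptide 75 nM). Next, compounds are pin-transferred and incubated 30 min. Finally, AlphaScreen beads are added and read after 30 min.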
JMJD2A Tudor inh = JMJD2A Tudor domain (human) inhibition; Potency, µM (top dose mostly 114 µM), inactives show top-dose activity change, negative = inhibition, actives largely listed as inhibitors; actives 4.4% (n = 390,000); AlphaScreen JMJD2A-Tudor / H3K4me3 peptide binding; also: potency is read from the fitted curve at half-maximal effect; % is scaled to controls: 0 for no effect and ±100 for the full control effect; nearly all actives have a fitted effect of over 50% in size
Target sequence (O75164 whole entry, looked up, the tested form may be a part): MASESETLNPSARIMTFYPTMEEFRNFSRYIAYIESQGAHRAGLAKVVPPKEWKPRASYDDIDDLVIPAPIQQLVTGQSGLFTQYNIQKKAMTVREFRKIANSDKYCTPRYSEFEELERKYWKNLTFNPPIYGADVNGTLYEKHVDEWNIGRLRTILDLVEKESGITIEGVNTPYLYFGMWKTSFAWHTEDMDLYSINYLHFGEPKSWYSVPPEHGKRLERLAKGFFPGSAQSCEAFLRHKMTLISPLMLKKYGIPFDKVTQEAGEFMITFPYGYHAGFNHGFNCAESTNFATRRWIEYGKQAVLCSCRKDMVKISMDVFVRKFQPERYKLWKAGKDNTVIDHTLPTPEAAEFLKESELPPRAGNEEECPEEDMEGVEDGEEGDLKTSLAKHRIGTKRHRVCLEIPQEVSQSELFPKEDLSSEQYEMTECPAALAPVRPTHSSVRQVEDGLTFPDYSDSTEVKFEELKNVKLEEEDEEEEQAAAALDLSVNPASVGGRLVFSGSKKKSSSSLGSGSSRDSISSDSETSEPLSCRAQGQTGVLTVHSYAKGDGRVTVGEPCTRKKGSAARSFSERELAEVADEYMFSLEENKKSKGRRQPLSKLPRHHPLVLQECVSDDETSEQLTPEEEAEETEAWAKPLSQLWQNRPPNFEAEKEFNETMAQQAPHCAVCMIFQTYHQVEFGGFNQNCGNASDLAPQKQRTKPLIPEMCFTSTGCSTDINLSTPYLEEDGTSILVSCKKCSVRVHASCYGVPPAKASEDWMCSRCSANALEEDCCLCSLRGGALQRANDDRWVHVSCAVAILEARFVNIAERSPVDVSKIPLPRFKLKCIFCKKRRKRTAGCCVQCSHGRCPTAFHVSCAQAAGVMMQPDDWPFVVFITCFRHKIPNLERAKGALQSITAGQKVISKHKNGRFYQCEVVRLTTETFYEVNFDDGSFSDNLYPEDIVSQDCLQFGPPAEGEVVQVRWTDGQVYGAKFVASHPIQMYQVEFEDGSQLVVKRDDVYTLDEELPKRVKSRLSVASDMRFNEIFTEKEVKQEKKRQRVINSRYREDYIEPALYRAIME
PI5P4K alpha inh = blocks human PI5P4K alpha kinase activity; PI5P4Kalpha enzyme, ADP-Glo luminescence, 60 min; active compounds read low; P48426; max response, %; actives 1.2% (n = 330,000); active = max response of -50% or lower; inconclusive = between -30% and -50%; inactive = -30% or higher; also: value at the top dose of about 77 µM; % is scaled to controls: 0 for no effect and ±100 for the full control effect
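Compounds were pin-transferred onto PI5P4Kalpha and substrate in HEPES pH 7.4 buffer with EGTA, CHAPS and 5% DMSO. ATP (5 microM final) started the reaction, which ran 60 minutes at room temperature before ADP-Glo detection.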
Numbers without * were called inactive; ? = inconclusive; nt = no result given; ! = not active in a repeat; [ ] = remark or other dose. Shown are actives, neighbours in structure and some others; about 11% of the full set was active somewhere. Unless noted, calls follow the shape of the dose curve; as a rule, active = well fitted inhibition curve with a large enough effect; inconclusive = small, poorly fitted or top-dose-only effect; inactive = no such curve, though single readings can be large or run the other way.

SMILES | G9a block | HP1b chromo inh | BAZ2B block | L3MBTL1 block | JMJD2A Tudor inh | PI5P4K alpha inh
COc1ccc(N2CCN(C(=O)Cc3coc4ccc(C)cc34)CC2)cc1 | 16µM* | ? | 40µM* | nt | ? | nt
C[C@H](CC[C@@H]1OC1(C)C)C1CC[C@H]2[C@@H]3CC=C4C[C@@H](O)CC[C@]4(C)[C@H]3CC[C@]12C (some centres not stated) | 30%[59 µM] | nt | nt | nt | nt | nt
CC(=O)C1=C(O)C(=O)N(Cc2ccco2)C1c1ccccc1F (configuration not stated) | -22% | 13% | -33% | nt | -29% | -2
CSc1nc2c(cc1C#N)CCC2 | ? | 27% | 1% | 2% | 9% | -2
CCc1ccc(-c2nc3cc(NC(=O)c4cc5ccccc5cc4OC)ccc3o2)cc1 | -4%[59 µM] | -1% | -4% | nt | -23% | nt
Cc1c(Cl)cccc1NC(=O)Cn1cc(C(=O)C2CCCCC2)c2ccccc21 | 3%[59 µM] | 23% | -1% | nt | -1% | nt
CCOC(=O)C1=C(C)N=c2s/c(=C\c3cccc(OCC(=O)O)c3)c(=O)n2C1c1ccccc1 (configuration not stated) | ? | 0% | -38% | -3% | ? | -15
COC(=O)CCCN1C(=O)c2cccc3cccc(c23)C1=O | 49% | 47% | 45µM* | -1% | -9% | 0
CCN(CC)C(=O)Cc1cc(C(=O)O)c2ccccc2n1 | -6%[59 µM] | 19% | -34% | nt | -12% | nt
O=Cc1ccccc1OCc1ccc2c(c1)OCO2 | nt | 76% | 62% | 59% | 27% | -30
O=C1c2cccc(NCCCNCCO)c2C(=O)c2cccc(NCCCNCCO)c21 | nt | ? | nt | nt | 50µM* | 0
O=C(NCc1ccco1)c1cccc(Nc2nc3ccc(Br)cc3[nH]2)c1 | ? | 12% | -28% | -11% | ? | -1
COc1cc(NC(=O)CSc2nc(-c3ccc(C(C)C)cc3)no2)cc(OC)c1 | 2%[59 µM] | 12% | 3% | nt | -2% | nt
COc1ccc(-c2nc(C#N)c(N3CCc4ccccc4C3)o2)cc1OC | 28µM* | -38% | 7.1µM* | -30% | ? | nt
O=C(OCc1cc(=O)n2c3c(sc2n1)CCCC3)c1cccc(NC(=O)c2ccccc2F)c1 | 2%[59 µM] | 11% | -9% | nt | -6% | nt
Cc1ccc(C)c(OCCn2c(-c3ccc(Cl)cc3)nc3ccccc3c2=O)c1C | -15%[59 µM] | 68% | 16% | nt | 1% | nt
CCc1ccc(CN2CCCC(C(=O)N3CCCCC3)C2)cc1 (configuration not stated) | 8.9µM* | -32% | 79µM* | 3% | 45µM* | 0
CN(C)S(=O)(=O)c1cc(NC(=O)c2ccc(-n3ccnc3)c([N+](=O)[O-])c2)ccc1Cl | 45µM* | 20% | -29% | nt | -27% | -30
COc1cc2c(cc1OC)C(c1ccc(F)cc1)N(c1cccc(C#N)c1)C(=O)C2 (configuration not stated) | -25%[59 µM] | 33% | -7% | nt | -28% | nt
O=C1CSC(=S)N1N=Cc1c(O)ccc2ccccc12 | nt | ? | nt | nt | 50µM* | -73*
C=C(C)[C@]12C[C@@H](C)[C@@]34OC(Cc5ccccc5)(O[C@@H]1[C@@H]3C=C(COC(=O)Cc1cc(OC)c(O)cc1I)C[C@]1(O)C(=O)C(C)=C[C@@H]41)O2 | 22%[59 µM] | nt | nt | nt | nt | nt
Cc1ccc(NCCNc2ccc(C)cc2)cc1 | ? | -41% | nt | -22% | 22µM* | nt
Oc1ccc(/C=C/c2cc(O)cc(O)c2)cc1 | 7.9µM*! | 15% | -27% | -12% | -27% | -7
CCCCc1ccc(NC(=O)Cn2cnc3c(oc4ccccc43)c2=O)cc1 | -35%[59 µM] | 0% | ? | nt | ? | nt
O=C(Cc1ccc(F)cc1)NCCc1csc2nc(-c3ccccc3F)nn12 | 1%[59 µM] | 20%[57 µM] | 5% | nt | 5% | nt
SMILES | G9a block | HP1b chromo inh | BAZ2B block | L3MBTL1 block | JMJD2A Tudor inh | PI5P4K alpha inh
CCNC(=O)C1(C)CCCN(C(=O)c2cc(-c3ccccc3)cs2)C1 (configuration not stated) | nt | nt | nt | nt | nt | 4
COc1ccc(NC(=O)CC2C(=O)N(c3ccc(C)cc3)C(=O)N2Cc2ccc(C)cc2)cc1 (configuration not stated) | -7%[59 µM] | 28% | -1% | nt | -10% | nt
CCOc1ccc(NC(=S)Nc2cccnc2)cc1 | 45µM* | -9% | -14% | -11% | -10% | 3
CCOC(=O)/C(=C\c1ccc(Cl)cc1)c1nc2sc(C)c(C)c2c(=O)[nH]1 | 25µM* | ? | -8% | -2% | ? | -25
COc1cccc(CN2C(=O)c3ccccc3Sc3ccc(C(=O)N(C)Cc4ccccc4)cc32)c1 | -26%[59 µM] | 26% | nt | nt | -12% | nt
O=C(O)CN1CCN(Cc2ccc(F)cc2Cl)C1=O | 25µM* | 23% | -31% | -2% | -12% | nt
CC1CCCN(c2ccc3nc4ccccc4c(=O)n3n2)C1 (configuration not stated) | 50µM* | 33% | 6% | nt | 79µM* | 3
CCCCCCN1C=C/C(=C\C=C(C#N)C#N)c2ccccc21 | 7.1µM* | ? | 3.2µM* | -16% | 2.8µM* | -18
Cc1cc(C)nc(Nc2nc(=O)c3ccccc3s2)n1 | 40µM* | 17% | -4% | 4% | -10% | 3
Cc1cc[n+](-c2[nH]c(=O)sc2/C=N/N=C(\[O-])c2ccccc2)cc1 | -39% | 10% | 50µM* | ? | ? | ?
Cc1ccnc(Nc2nc(-c3ccc(O)cc3O)cs2)c1 | 79µM* | -10% | 50µM* | -8% | ? | -14
CC(C)NC(=O)N1CC2(CCN(C(=O)c3ccncc3)CC2)C1 | -1%[12.7 µM] | nt | nt | nt | nt | nt
CCOc1ccc(NC(=O)COC(=O)Cc2ccc(S(=O)(=O)N3CCOCC3)s2)cc1 | 40µM* | 8% | ? | nt | -31% | nt
CCOC(=O)C1CCCN(C(=O)CSc2ccc(Br)cc2)C1 (configuration not stated) | 34% | -12% | 15% | 9% | 14µM* | -54*
Clc1cccc(N2CCN(c3nc4ccccc4n4nnnc34)CC2)c1 | 108%[59 µM] | 90% | 22% | nt | 34% | nt
Cc1ccc(NC(c2nnc(-c3ccccc3)o2)c2ccccc2F)c(Cl)c1 (configuration not stated) | 45%[59 µM] | 55% | 16% | nt | 26% | nt
